# Laboratory results: the supplement of paper PMC13380429
# Tested on: Vero E6 infected with SARS-CoV-2
# Assay: morphology score (similarity to uninfected cells); higher = more like uninfected cells
# Conditions: 24 h
row,Structure (SMILES),morphology score
1,[N-]=[N+]=N[C@]1(CO)O[C@@H](n2ccc(N)nc2=O)[C@H](O)[C@@H]1O (10 µM),0.0194
2,COc1c(C)cnc(Cn2cnc3c(Cl)nc(N)nc32)c1C (10 µM),0.256
3,CCOc1ccc(Cc2nccc3cc(OCC)c(OCC)cc23)cc1OCC [ethaverine] (10 µM),0.2
4,CN(C)CC(=O)Nc1ccc2[nH]c(=O)c3ccccc3c2c1 (10 µM),0.202
5,CN(C)CC[C@@]1(c2ccc(Cl)cc2)Cc2ccccc2C(=O)O1 (racemic) (10 µM),-0.1
6,O=C(N/N=C/c1ccc(O)c(O)c1)c1cc2ccccc2cc1O [dynasore] (10 µM),-0.107
7,Cc1noc(NS(=O)(=O)c2cccc3c(N(C)C)cccc23)c1C (10 µM),0.115
8,COc1ccc(OC)c([C@@H](O)CNC(=O)CN)c1 [midodrine] (10 µM),-0.0583
9,CCCCC[C@H](O)/C=C/[C@H]1[C@H](O)CC(=O)[C@@H]1CCCCCCC(=O)O [alprostadil] (10 µM),0.11
10,CC(C)(C)CC(C)(C)c1cc(Cc2cc(C(C)(C)CC(C)(C)C)cc(-n3nc4ccccc4n3)c2O)c(O)c(-n2nc3ccccc3n2)c1 [bisoctrizole] (10 µM),-0.0457
11,CN(C)CC[C@H](CSc1ccccc1)Nc1ccc(S(=O)(=O)NC(=O)c2ccc(N3CCN(Cc4ccccc4-c4ccc(Cl)cc4)CC3)cc2)cc1[N+](=O)[O-] (10 µM),0.105
12,CCCC(=O)Nc1cccc(NC(=O)c2ccccc2Br)c1 (10 µM),-0.131
13,COc1ccc(CC(=O)NC(/N=C(\NC#N)Nc2cccc3ncccc23)C(C)(C)C)cc1OC (stereo not given) (10 µM),0.297
14,CN1CCC[C@@H](CC2c3ccccc3Sc3ccccc32)C1 (racemic) [metixene] (0.833333 µM),0.383
15,CCCCCCCCCCCCCCCC(=O)C(F)(F)F (10 µM),0.158
16,CCC(C)n1ncn(-c2ccc(N3CCN(c4ccc(OCC5COC(Cn6cncn6)(c6ccc(Cl)cc6Cl)O5)cc4)CC3)cc2)c1=O (stereo not given) [itraconazole] (10 µM),0.0302
17,CC(=O)N[C@@H](CC(C)C)C(=O)O [acetyl-l-leucine] (10 µM),0.134
18,O=C(NCc1ccc(OC(F)(F)F)cc1)C1c2ccccc2C(=O)N1C1CCOCC1 (stereo not given) (10 µM),-0.0695
19,O=C(O)CCC(=O)OC[C@@H](NC(=O)C(Cl)Cl)[C@H](O)c1ccc([N+](=O)[O-])cc1 [chloramphenicol-sodium-succinate] (10 µM),0.049
20,"CCS(=O)(=O)N(C)[C@H]1c2cc(C#N)ccc2OC(C)(C)[C@@H]1O [chromanol-293B-(-)-[3R,4S]] (10 µM)",0.135

row,Structure (SMILES),morphology score
1,COc1ccsc1CNCC[C@@]1(c2ccccn2)CCOC2(CCCC2)C1 (10 µM),-0.0456
2,COc1cc2nccc(Oc3ccc(NC(=O)NC4CC4)c(Cl)c3)c2cc1C(N)=O [lenvatinib] (10 µM),0.239
3,CC[C@H]1[C@@H]2C[C@H]3[C@@H]4N(C)c5ccccc5[C@]45C[C@@H]([C@@H]2[C@H]5O)N3[C@@H]1O [ajmaline] (10 µM),-0.0982
4,Nc1ccc(C(=O)O)cc1 [potassium-p-aminobenzoate] (10 µM),-0.112
5,C=CC[C@]1(O)CC[C@H]2[C@@H]3CCC4=CCCC[C@@H]4[C@H]3CC[C@@]21C [allylestrenol] (10 µM),0.0416
6,CC(C)=CCC[C@](C)(O)[C@H]1CC[C@]2(C)[C@@H]1[C@H](O)C[C@@H]1[C@@]3(C)CC[C@H](O)C(C)(C)[C@@H]3[C@@H](O)C[C@]12C [hemomex-s] (10 µM),0.173
7,COc1ccccc1N1CCN(CCN2C(=O)c3ccccc3C(C)(C)C2=O)CC1 (10 µM),0.213
8,CC[C@H](C)[C@@H]([C@@H](CC(=O)N1CCC[C@H]1[C@H](OC)[C@@H](C)C(=O)N[C@@H](Cc1ccccc1)c1nccs1)OC)N(C)C(=O)[C@@H](NC(=O)[C@H](C(C)C)N(C)C)C(C)C [dolastatin-10] (0.833333 µM),0.0156
9,COc1ccc2c(c1OC)C(=O)O[C@@H]2[C@H]1c2c(cc3c(c2OC)OCO3)CCN1C [noscapine] (10 µM),-0.105
10,CN1CCC(=C2c3ccccc3CCc3sccc32)CC1 [pizotifen] (10 µM),0.285
11,Cc1cc(C)c2c(N)c(C(=O)NCc3ccc(Cl)cc3)sc2n1 (10 µM),0.0846
12,CCOC(=O)N[C@@H]1CC[C@@H]2[C@@H](C1)C[C@H]1C(=O)O[C@H](C)[C@H]1[C@H]2/C=C/c1ccc(-c2cccc(F)c2)cn1 [vorapaxar] (10 µM),0.209
13,Oc1ccc2[nH]cc(C3=CCNCC3)c2n1 (10 µM),0.00585
14,COc1ccc(-c2sc(NC(=O)C(C)(C)C)nc2C)cc1S(=O)(=O)Nc1ccc(O)cc1 [PI4KIII-beta-inhibitor-1] (10 µM),0.325
15,CC[N+](CC)(CC)CC(=O)Nc1c(C)cccc1C (10 µM),0.0409
16,CN1CCC(OC(c2ccccc2)c2ccccc2)CC1 [diphenylpyraline] (10 µM),0.291
17,COc1ccc2nc3c(c(N)c2c1)CCCC3 [7-methoxytacrine] (10 µM),0.597
18,CCc1cc(O)c(Oc2ccc(C(N)=O)cc2F)cc1F (10 µM),0.0909
19,CCOC(=O)C1=C(C)NC(C)=C(C(=O)OC)[C@@H]1c1cccc([N+](=O)[O-])c1 (racemic) [nitrendipine] (10 µM),-0.062
20,CCOc1ccc(/C=C2\NCCc3cc(OCC)c(OCC)cc32)cc1OCC [drotaverine] (10 µM),0.156
